From PubChem BioAssay (Tox21)
Inconclusive results are not listed. Unmarked numbers belong to inactive results. Calls of active or inactive are those of the source. Calls come from the whole dose curve; as a rule, active = well fitted activation curve with a large enough effect in the signal ratio in the repeat runs (not every such curve was filed as active); inconclusive = weak or mixed curves, or effect the other way; inactive = flat fitted curve, though single readings scatter; the % refers to the signal ratio.

biological target: Estrogen receptor beta (Homo sapiens) (UniProt Q92731); assay: qHTS assay to identify small molecule agonists of the estrogen receptor beta (ER-beta) signaling pathway (AID 1259377); conditions: ER-beta-UAS-bla HEK293T, beta-lactamase FRET ratio, 16 h; series mostly up to 42.5 µM
Excerpt: U.S. Tox21 Program National Center for Advancing Translational Sciences [NCATS] NIH Chemical Genomics Center [NCGC] U.S. Environmental Protection Agency [EPA] National Institutes of Environmental Health Sciences [NIEHS] National Toxicology Program [NTP] U.S. Food and Drug Administration [FDA] Tox21 Assay Overview: Estrogen receptor (ER), a nuclear hormone receptor, plays an important role in development, metabolic homeostasis and reproduction. Two subtypes of ER, ER-alpha and ER-beta, have similar expression patterns with some uniqueness in both types. Endocrine disrupting chemicals (EDCs) and their interactions with steroid hormone receptors like ER causes disruption of normal endocrine function. To identify the compounds that activate ER signaling, an ER beta-UAS-bla GripTite cell line (Life technologies, Madison, WI, USA) containing a beta-lactamase reporter gene under the control of an Upstream Activator Sequence (UAS) was used to screen Tox21 10K compound library.
Tox21 Assay Protocol Summary: ER-beta-UAS-bla HEK293T cells were dispensed at 2,000 cells/5 uL of assay medium containing 2% charcoal stripped FBS per well into black wall/clear-bottom 1536-well plates using a Multidrop Combi (ThermoFisher Scientific, Waltham, MA) dispenser. After the assay plates were incubated at a 37C and 5% CO2 for 6 hr, 23 nL of compounds dissolved in DMSO, positive controls or DMSO only was transferred to the assay plate by a Pintool station (Kalypsys, San Diego, CA). The plates were incubated at 37C and 5% CO2 for 16 hr. Then 1 uL of LiveBLAzerTM B/G FRET substrate was added using a BioRAPTR FRD (Flying Reagent Dispenser, Aurora Discovery, San Diego, CA). After the plates were incubated at room temperature for 2 hours, fluorescence intensity was measured by an Envision plate reader (PerkinElmer, Shelton, CT).
% is set by controls: 0 for no effect and ±100 for the full control effect.

Estrogen receptor beta (Homo sapiens), sequence (Q92731 whole entry, looked up): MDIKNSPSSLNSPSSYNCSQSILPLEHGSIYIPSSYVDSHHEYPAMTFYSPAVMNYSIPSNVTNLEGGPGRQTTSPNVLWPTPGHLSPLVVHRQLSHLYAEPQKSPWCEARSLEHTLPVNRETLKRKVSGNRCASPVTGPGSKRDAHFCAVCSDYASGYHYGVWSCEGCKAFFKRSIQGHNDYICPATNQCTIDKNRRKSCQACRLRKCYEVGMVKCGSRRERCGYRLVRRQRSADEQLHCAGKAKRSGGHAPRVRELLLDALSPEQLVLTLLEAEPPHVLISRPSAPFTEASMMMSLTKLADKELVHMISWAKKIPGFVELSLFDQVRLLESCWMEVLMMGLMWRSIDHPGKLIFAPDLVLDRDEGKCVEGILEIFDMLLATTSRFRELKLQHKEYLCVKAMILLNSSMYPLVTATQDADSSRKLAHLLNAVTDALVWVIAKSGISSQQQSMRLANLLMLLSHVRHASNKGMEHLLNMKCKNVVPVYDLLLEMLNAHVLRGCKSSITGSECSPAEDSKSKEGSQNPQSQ

Row | SMILES | outcome | activation
1 | O=C1NC(=O)[C@@]2(CCOc3ccc(F)cc32)N1 | inactive | 
2 | CC(=O)OC/C=C(\C)CC/C=C(\C)CCC=C(C)C | inactive | 
3 | CC(C(=O)O)c1ccc(CC2CCCC2=O)cc1 (stereo not given) | inactive | 
4 | CC(C)(O)C(=O)c1ccccc1 | inactive | 
5 | CCC=O | inactive | 
6 | CC(C)=CCCC(C)CC(=O)O (stereo not given) | inactive | 
7 | COc1nc(N)nc2c1ncn2[C@@H]1O[C@H](CO)[C@@H](O)[C@@H]1O | inactive | 
8 | CC(C)NC(=O)NC(C)C | inactive | 
9 | CS(=O)(=O)O | inactive | 
10 | NS(=O)(=O)c1cc(C(=O)NN2C[C@H]3[C@H]4CCC(C4)[C@H]3C2)ccc1Cl | inactive | 
11 | C[C@H]1C[C@@H](O)CC(C)(C)C1 | inactive | 
12 | CN1CC(=O)NC1=N | inactive | 
13 | CC(C)(CC(=O)O)C(=O)O | inactive | 
14 | CCO/C([O-])=N/c1c[n+](N2CCOCC2)no1 | inactive | 
15 | COC(=O)c1ccc(C)cc1C1=NC(C)(C(C)C)C(=O)N1 (stereo not given) | inactive | 
16 | CN1CCC(=C2c3ccccc3CC(=O)c3sccc32)CC1 | inactive | 
17 | CCCCOCCOCCOCc1cc2c(cc1CCC)OCO2 | inactive | 
18 | CCOc1ccc(C(=O)OCCN(CC)CC)cc1 | inactive | 
19 | COC(=O)CC(C)=O | inactive | 
20 | O=C(O)Cc1ccc(CCNS(=O)(=O)c2ccc(Cl)cc2)cc1 | inactive | 

Row | SMILES | outcome | activation
21 | CC(=O)CC(C)C | inactive | 
22 | Cc1nc2c([nH]1)c(=O)n(C)c(=O)n2Cc1ccco1 | inactive | 
23 | O=C(O)CCCc1ccccc1 | inactive | 
24 | NC(=O)Nc1ccccc1 | inactive | 
25 | CC(C)CNCC(C)C | inactive | 
26 | CCOC(=O)C(=O)OCC | inactive | 
27 | Nc1cc(=O)[nH]c(N)n1 | inactive | 
28 | CCCCCCCCCCCCCC=O |  | 5.64% [at 8.39 µM]
29 | COc1ccccc1OCC(O)CN1CCN(CC(=O)Nc2c(C)cccc2C)CC1 (stereo not given) | inactive | 
30 | Oc1ccc(C2CNCCc3c2cc(O)c(O)c3Cl)cc1 (stereo not given) | inactive | 
31 | FC(F)OC(Cl)C(F)(F)F (stereo not given) | inactive | 
32 | CC(=O)OCC(CCn1cnc2cnc(N)nc21)COC(C)=O | inactive | 
33 | C=CCCCCCCCCC=O | inactive | 
34 | O=C1CC2CC1C1CCCC21 (stereo not given) | inactive | 
35 | FC1(F)C(F)(F)C(F)(F)C2(F)C(F)(F)C(F)(F)C(F)(F)C(F)(F)C2(F)C1(F)F (stereo not given) | inactive | 
36 | Nc1nc2c(ncn2COC(CO)CO)c(=O)[nH]1 | inactive | 
37 | CC(C)NCC(O)c1ccc(NS(C)(=O)=O)cc1 (stereo not given) | inactive | 
38 | Cc1ccc(Cl)cc1Cl | inactive | 
39 | CC(C)c1cc2c(cc1S(=O)(=O)O)[C@@]1(C)CCC[C@@](C)(C(=O)O)[C@@H]1CC2 | inactive | 
40 | CCOC(=O)Nc1ccc(NCc2ccc(F)cc2)nc1N | inactive | 
